Assay in all cases: DAPPL (digital affinity profiling via proximity ligation, sequencing); 10 mM Tris-HCl pH 7.5, 50 mM NaCl, 1 mM DTT, 4% glycerol, room temperature, 30 min; GST-TFs on glutathione beads, 16-mer random dsDNA library, 0.1% formaldehyde crosslink after washing; high values mean tight binding
Holding throughout (details): protein: recombinant; tags: N-terminal GST; dsDNA, one strand shown

In one test the target is T1, ELK3 (Homo sapiens, UniProt P41970 1-407).
T1 sequence: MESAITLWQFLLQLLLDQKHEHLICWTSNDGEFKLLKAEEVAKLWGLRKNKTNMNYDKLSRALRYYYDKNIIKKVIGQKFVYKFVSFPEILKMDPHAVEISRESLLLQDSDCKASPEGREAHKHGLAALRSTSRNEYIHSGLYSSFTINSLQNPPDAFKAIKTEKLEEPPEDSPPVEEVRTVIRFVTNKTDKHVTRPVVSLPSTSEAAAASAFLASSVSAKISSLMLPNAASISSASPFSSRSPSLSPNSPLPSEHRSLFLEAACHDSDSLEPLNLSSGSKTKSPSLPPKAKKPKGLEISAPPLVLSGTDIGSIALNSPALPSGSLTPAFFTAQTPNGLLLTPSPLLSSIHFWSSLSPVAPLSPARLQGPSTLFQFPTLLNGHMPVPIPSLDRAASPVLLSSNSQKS
The method, boiled down: (§1)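 Human transcription factors fused to GST were expressed in yeast, captured on glutathione beads, given DNA barcodes and pooled with a GST-only negative control. Pools were incubated with 200 nmole of a 16-mer random double-stranded DNA library in Tris/NaCl/DTT/glycerol buffer at room temperature for 30 min. They were then washed, crosslinked with 0.1% formaldehyde, proximity-ligated (BsaI/T4 ligase, 1 h, 37 °C), PCR-amplified and sequenced on an Illumina NextSeq500. Binding signal is each 6-mer's read frequency for a factor divided by its frequency for the GST control.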

A further test concerns the target T2, ETV2 (Homo sapiens, UniProt O00321 1-342).
T2 sequence: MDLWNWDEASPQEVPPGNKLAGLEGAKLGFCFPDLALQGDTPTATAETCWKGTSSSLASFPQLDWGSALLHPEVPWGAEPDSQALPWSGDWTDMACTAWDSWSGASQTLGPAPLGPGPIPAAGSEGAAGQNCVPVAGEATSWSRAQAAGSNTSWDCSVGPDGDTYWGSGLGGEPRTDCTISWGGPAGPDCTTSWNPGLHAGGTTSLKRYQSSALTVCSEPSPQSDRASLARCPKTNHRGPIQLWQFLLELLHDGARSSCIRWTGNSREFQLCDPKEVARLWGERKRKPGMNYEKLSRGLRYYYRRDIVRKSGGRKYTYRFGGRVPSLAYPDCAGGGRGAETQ
The method, boiled down: as §1

The next test addresses T3, ETV7 (Homo sapiens, UniProt Q9Y603 1-341).
T3 sequence: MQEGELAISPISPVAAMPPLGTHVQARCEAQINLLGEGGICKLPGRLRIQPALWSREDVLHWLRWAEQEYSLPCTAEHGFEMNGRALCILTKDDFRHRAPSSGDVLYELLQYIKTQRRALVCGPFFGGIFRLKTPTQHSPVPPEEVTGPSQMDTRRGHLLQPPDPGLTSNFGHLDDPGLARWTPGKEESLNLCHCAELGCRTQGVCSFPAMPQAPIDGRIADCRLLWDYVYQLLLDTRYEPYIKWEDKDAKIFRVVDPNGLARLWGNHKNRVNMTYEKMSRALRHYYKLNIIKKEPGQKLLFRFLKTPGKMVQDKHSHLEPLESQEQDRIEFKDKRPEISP
The method, boiled down: as §1

The next test concerns the target T4, ELF3 (Homo sapiens, UniProt P78545 1-371).
T4 sequence: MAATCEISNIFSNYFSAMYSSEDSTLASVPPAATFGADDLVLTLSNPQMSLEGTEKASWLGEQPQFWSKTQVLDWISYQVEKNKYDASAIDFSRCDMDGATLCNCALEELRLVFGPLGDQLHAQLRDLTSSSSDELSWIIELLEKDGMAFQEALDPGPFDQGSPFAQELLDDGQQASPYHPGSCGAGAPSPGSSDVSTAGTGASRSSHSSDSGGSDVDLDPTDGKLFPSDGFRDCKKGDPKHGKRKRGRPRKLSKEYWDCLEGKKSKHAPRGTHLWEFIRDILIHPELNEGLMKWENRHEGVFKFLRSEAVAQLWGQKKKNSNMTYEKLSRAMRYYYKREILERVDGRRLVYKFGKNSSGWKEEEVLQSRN
The method, boiled down: as §1

The next test has as its target T5, ELK4 (Homo sapiens, UniProt P28324-2 1-405).
T5 sequence: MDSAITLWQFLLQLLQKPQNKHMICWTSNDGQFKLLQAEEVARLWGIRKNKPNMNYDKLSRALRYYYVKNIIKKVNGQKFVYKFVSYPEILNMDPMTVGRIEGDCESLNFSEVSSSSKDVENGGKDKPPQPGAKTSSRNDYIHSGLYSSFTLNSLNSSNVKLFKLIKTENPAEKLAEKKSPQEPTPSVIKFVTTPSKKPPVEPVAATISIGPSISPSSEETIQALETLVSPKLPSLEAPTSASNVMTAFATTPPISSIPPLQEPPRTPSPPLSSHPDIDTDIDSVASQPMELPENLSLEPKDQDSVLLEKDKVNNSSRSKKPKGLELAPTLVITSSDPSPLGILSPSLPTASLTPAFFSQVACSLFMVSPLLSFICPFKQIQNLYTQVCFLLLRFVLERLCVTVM
The method, boiled down:
as §1

The target in another test is CRX (Homo sapiens, UniProt O43186 1-299). The method, boiled down:
as §1

Chain of CRX (O43186 whole entry): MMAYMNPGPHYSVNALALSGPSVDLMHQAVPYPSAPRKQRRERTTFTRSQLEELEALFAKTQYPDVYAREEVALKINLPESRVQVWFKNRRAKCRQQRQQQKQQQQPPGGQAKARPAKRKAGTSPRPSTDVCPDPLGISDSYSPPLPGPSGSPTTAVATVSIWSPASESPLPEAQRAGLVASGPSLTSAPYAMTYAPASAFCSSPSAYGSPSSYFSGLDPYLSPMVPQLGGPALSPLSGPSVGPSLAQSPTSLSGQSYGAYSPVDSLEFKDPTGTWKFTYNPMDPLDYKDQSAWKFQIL

For the sequence AGTGCC, the binding signal is 1.05 fold enrichment (6-mer frequency, TF over GST control) in the test with ELK3; 1.08 fold enrichment (6-mer frequency, TF over GST control) with ETV2; 1.05 fold enrichment (6-mer frequency, TF over GST control) in the test with ETV7.
As for TGCCGG, the binding signal is 1.02 fold enrichment (6-mer frequency, TF over GST control) with ELK3 and 1.11 fold enrichment (6-mer frequency, TF over GST control) with ELF3.
On to TGGTGG, for which the binding signal is 1.22 fold enrichment (6-mer frequency, TF over GST control) with ELK3; 1.04 fold enrichment (6-mer frequency, TF over GST control) in the test with ELK4; 1.03 fold enrichment (6-mer frequency, TF over GST control) in the test with ETV2; 1.09 fold enrichment (6-mer frequency, TF over GST control) in the test with ETV7.
In the case of CGGATC, the binding signal with ETV2 is 1.03 fold enrichment (6-mer frequency, TF over GST control); with CRX, 1.21 fold enrichment (6-mer frequency, TF over GST control).
As to ACCGCA, the binding signal in the test with ELK3 is 1.19 fold enrichment (6-mer frequency, TF over GST control); with ELK4 it was 1.05 fold enrichment (6-mer frequency, TF over GST control); with ETV2 it was 1.3 fold enrichment (6-mer frequency, TF over GST control); with ELF3, 1.29 fold enrichment (6-mer frequency, TF over GST control); with CRX it was 1.01 fold enrichment (6-mer frequency, TF over GST control); with ETV7 it was 1.12 fold enrichment (6-mer frequency, TF over GST control).
Regarding AGTGAC, the binding signal in the test with ETV7 was 1.03 fold enrichment (6-mer frequency, TF over GST control).
With GGTTAT, the binding signal with ELK3 was 1.07 fold enrichment (6-mer frequency, TF over GST control); in the test with ETV2, 1.09 fold enrichment (6-mer frequency, TF over GST control); in the test with CRX, 1.04 fold enrichment (6-mer frequency, TF over GST control); with ETV7, 1.12 fold enrichment (6-mer frequency, TF over GST control).
With GTCCTG, the binding signal in the test with ELK3 is 1.05 fold enrichment (6-mer frequency, TF over GST control); with ETV2 it was 1.29 fold enrichment (6-mer frequency, TF over GST control); in the test with ELF3, 1.07 fold enrichment (6-mer frequency, TF over GST control); with ETV7, 1.26 fold enrichment (6-mer frequency, TF over GST control).
On to AGTGGT, for which the binding signal with ELK3 is 1.15 fold enrichment (6-mer frequency, TF over GST control); in the test with ELK4, 1.1 fold enrichment (6-mer frequency, TF over GST control); with ELF3, 1.01 fold enrichment (6-mer frequency, TF over GST control); with ETV7, 1.14 fold enrichment (6-mer frequency, TF over GST control).
Take GTAGTT: the binding signal with ELK4 is 1.1 fold enrichment (6-mer frequency, TF over GST control); in the test with ETV2 it was 1.04 fold enrichment (6-mer frequency, TF over GST control); with ELF3, 1.09 fold enrichment (6-mer frequency, TF over GST control); with ETV7, 1.03 fold enrichment (6-mer frequency, TF over GST control).
For TCATAC, the binding signal with ELK3 is 1.17 fold enrichment (6-mer frequency, TF over GST control); with ELK4, 1.07 fold enrichment (6-mer frequency, TF over GST control); with ETV2, 1.15 fold enrichment (6-mer frequency, TF over GST control); in the test with ELF3, 1.08 fold enrichment (6-mer frequency, TF over GST control); with CRX, 1.02 fold enrichment (6-mer frequency, TF over GST control); in the test with ETV7, 1.09 fold enrichment (6-mer frequency, TF over GST control).
Turning to TGGGTA, the binding signal in the test with ELK3 is 1.12 fold enrichment (6-mer frequency, TF over GST control); with ELK4, 1.02 fold enrichment (6-mer frequency, TF over GST control); with ETV2, 1.14 fold enrichment (6-mer frequency, TF over GST control); in the test with ELF3, 1.1 fold enrichment (6-mer frequency, TF over GST control); with ETV7 it was 1.01 fold enrichment (6-mer frequency, TF over GST control).
For the sequence GCTTGT, the binding signal is 1.12 fold enrichment (6-mer frequency, TF over GST control) with ELK3; 1.03 fold enrichment (6-mer frequency, TF over GST control) with ETV2; 1.09 fold enrichment (6-mer frequency, TF over GST control) in the test with ELF3; 1.09 fold enrichment (6-mer frequency, TF over GST control) with ETV7.
Take GCCTGC: the binding signal was 1.08 fold enrichment (6-mer frequency, TF over GST control) in the test with ELK3; 1.18 fold enrichment (6-mer frequency, TF over GST control) with ELK4; 1.15 fold enrichment (6-mer frequency, TF over GST control) in the test with ETV2; 1.13 fold enrichment (6-mer frequency, TF over GST control) in the test with ELF3; 1.13 fold enrichment (6-mer frequency, TF over GST control) with ETV7.
For the sequence CTATCA, the binding signal with ELK3 is 1.11 fold enrichment (6-mer frequency, TF over GST control); with ELK4, 1.06 fold enrichment (6-mer frequency, TF over GST control); with ETV2 it was 1.05 fold enrichment (6-mer frequency, TF over GST control); in the test with ELF3 it was 1.02 fold enrichment (6-mer frequency, TF over GST control); with CRX it was 1.01 fold enrichment (6-mer frequency, TF over GST control); with ETV7 it was 1.06 fold enrichment (6-mer frequency, TF over GST control).
For the sequence ATTGGC, the binding signal with ELK3 was 1.16 fold enrichment (6-mer frequency, TF over GST control); with ELK4 it was 1.06 fold enrichment (6-mer frequency, TF over GST control); with ETV2, 1.1 fold enrichment (6-mer frequency, TF over GST control); in the test with ELF3, 1.24 fold enrichment (6-mer frequency, TF over GST control); in the test with CRX, 1.07 fold enrichment (6-mer frequency, TF over GST control); with ETV7, 1.04 fold enrichment (6-mer frequency, TF over GST control).
For the sequence GGTATG, the binding signal in the test with ELK4 is 1.09 fold enrichment (6-mer frequency, TF over GST control); with ETV2, 1.05 fold enrichment (6-mer frequency, TF over GST control); with ETV7 it was 1.01 fold enrichment (6-mer frequency, TF over GST control).
Consider ACTGTA, for which the binding signal with ELK3 is 1.04 fold enrichment (6-mer frequency, TF over GST control); with ELK4 it was 1.08 fold enrichment (6-mer frequency, TF over GST control); with ETV2, 1.17 fold enrichment (6-mer frequency, TF over GST control).
Regarding GCAATT, the binding signal with ELK3 is 1.05 fold enrichment (6-mer frequency, TF over GST control); in the test with ELK4 it was 1.01 fold enrichment (6-mer frequency, TF over GST control); in the test with ETV2 it was 1.01 fold enrichment (6-mer frequency, TF over GST control); with ELF3, 1.17 fold enrichment (6-mer frequency, TF over GST control); with ETV7, 1.18 fold enrichment (6-mer frequency, TF over GST control).
With GTTGCG, the binding signal in the test with ELK3 is 1.01 fold enrichment (6-mer frequency, TF over GST control); in the test with ELK4 it was 1.01 fold enrichment (6-mer frequency, TF over GST control); with ETV2, 1.03 fold enrichment (6-mer frequency, TF over GST control); with ETV7, 1.04 fold enrichment (6-mer frequency, TF over GST control).
With ATAGCG, the binding signal with ELK3 was 1.05 fold enrichment (6-mer frequency, TF over GST control); in the test with ELF3, 1.11 fold enrichment (6-mer frequency, TF over GST control).
As to ATGGCG, the binding signal in the test with ELK3 is 1.01 fold enrichment (6-mer frequency, TF over GST control); in the test with ELF3 it was 1.03 fold enrichment (6-mer frequency, TF over GST control); with ETV7 it was 1.01 fold enrichment (6-mer frequency, TF over GST control).
For CGTAGC, the binding signal was 1.23 fold enrichment (6-mer frequency, TF over GST control) with ELK4; 1.03 fold enrichment (6-mer frequency, TF over GST control) in the test with ETV2; 1.12 fold enrichment (6-mer frequency, TF over GST control) in the test with ELF3; 1.09 fold enrichment (6-mer frequency, TF over GST control) with ETV7.
For CAAGTT, the binding signal with ELK3 is 1.03 fold enrichment (6-mer frequency, TF over GST control); with ELK4, 1.08 fold enrichment (6-mer frequency, TF over GST control); with ETV2, 1.03 fold enrichment (6-mer frequency, TF over GST control); with ELF3 it was 1.06 fold enrichment (6-mer frequency, TF over GST control).
On to TGCCCA, for which the binding signal in the test with ELK4 was 1.25 fold enrichment (6-mer frequency, TF over GST control); in the test with ETV2, 1.1 fold enrichment (6-mer frequency, TF over GST control); with ETV7, 1.23 fold enrichment (6-mer frequency, TF over GST control).
With ACACGC, the binding signal with ELK3 is 1.12 fold enrichment (6-mer frequency, TF over GST control); in the test with ELK4 it was 1.26 fold enrichment (6-mer frequency, TF over GST control); with ETV2, 1.19 fold enrichment (6-mer frequency, TF over GST control); with ELF3, 1.11 fold enrichment (6-mer frequency, TF over GST control).

The values are drawn from paper PMC7862700, “An all-to-all approach to the identification of sequence-specific readers for epigenetic DNA modifications on cytosine”.
